Screening results: PubChem BioAssay, Paczesny and Yang Labs, IUPUI and University of Michigan
ST2 IL33 inh: inhibitors of human ST2 (IL1RL1) binding to IL-33, primary screen, biochemical, AlphaLISA; 78,000 compounds, 2.3% hits; inhibition, % for hits at 17 µM; Interleukin-1 receptor-like 1 (Homo sapiens), Q01638; AlphaLISA ST2-Fc/biotin-IL-33 interaction, 1 h; in the data active = inhibition above about 30%
* = called active by the depositor; i = inactive. This is one part of a sample in which hits are shown more often than they occur.

SMILES | ST2 IL33 inh
Cc1ccc(-c2onc3ccc(Cl)cc23)cc1 | 45.0%*
Cc1ccc(S(=O)(=O)Nc2c(-c3ccccc3)c3cc(Br)ccc3[nH]c2=O)cc1 | i
COc1cc(C2NC(=O)CCC2[N+](=O)[O-])cc(Cl)c1O (configuration not stated) | i
O=[N+]([O-])c1ccc(-c2cnc(-c3ccccc3)nc2)cc1 | i
CCc1ccc(C(=O)c2c[nH]c3ccc(CC)cc3c2=O)cc1 | i
COc1ccccc1-c1ccnc(-n2ncc(C(=O)NCc3cccc(F)c3)c2C2CC2)n1 | i
COc1ccc(-c2nnc(-c3ccc(OC)cc3)o2)cc1 | i
CCOc1ccc(-c2csc(=Nc3ccccc3)n2CCN2CCOCC2)cc1 | i
N#Cc1nc(COc2ccc(Br)cc2)oc1N1CCCC1 | 72.0%*
CCc1nc(C)c(CC(=O)N2CCCC(N3CCCC3=O)C2)c(=O)[nH]1 (configuration not stated) | i
CCNC(=O)CC1SC(=Nc2ccc(OC)cc2)N(C)C1=O (configuration not stated) | i
COc1ccccc1OCc1cc(C(=O)N2CCC2c2ccccc2)n[nH]1 (configuration not stated) | i
COC(=O)c1sc2ccccc2c1NC(=O)c1cc2ccccc2cc1OC | i
Cc1cc2ccccc2c(=O)n1CC(=O)NCC(=O)NCCC1=CCCCC1 | i
COc1cc(/C=C2\SC(N)=NC2=O)cc(OC)c1O | i
CCCn1cnnc1CN(C)Cc1sccc1C | i
Cc1cc(CN2C(=O)C(=O)c3ccccc32)c(C)cc1CN1C(=O)C(=O)c2ccccc21 | i
COC(=O)c1sc2ccccc2c1NC(=O)c1ccccc1F | i
O=C(Nc1ccccc1F)c1cc2ccccc2o1 | i
Cc1ccc(/C=C(/C#N)c2nc(-c3ccc(Cl)c(Cl)c3)cs2)o1 | i
C(=C\c1nnc(-c2ccccc2)o1)/c1ccccc1 | 34.0%*
CC(C)(C)N1C(=O)c2ccc(S(=O)(=O)c3ccc4c(c3)C(=O)N(C(C)(C)C)C4=O)cc2C1=O | 30.0%*
Cc1ccccc1CN(CCO)Cc1ccccc1 | i
CCC1CN(C(=O)c2cc3ncccn3n2)CCC(=O)N1Cc1ccccc1 (configuration not stated) | i
CN1CCN(S(=O)(=O)c2cc(Br)cc3c2N(C(=O)C2CC2)CC3)CC1 | i
SMILES | ST2 IL33 inh
O=C1CC(NS(=O)(=O)N2CCCCC2)CN1CCCc1ccccc1 (configuration not stated) | i
OC(COc1ccc(C2C=CCC2)cc1)CN1CCCCC1 (configuration not stated) | 52.0%*
COc1ccc(C2=NN(C(=O)CCC(=O)O)C(c3ccc(Cl)cc3)C2)cc1 (configuration not stated) | i
O=C1CN(C(=O)c2ccccc2)C(=O)CN1C(=O)c1ccccc1 | i
O=c1oc2ccccc2cc1C1=Nn2c(nnc2-c2cccc(F)c2)SC1 | i
Cc1ccc(Cc2nc3cc(C)c(C)cc3[nH]c2=O)c(C)c1 | i
COc1ccc(/C=c2\sc3nnc(-c4ccccc4Cl)n3c2=O)cc1 | i
COc1ccc2cc(C(=O)NC(C)=O)c(=Nc3ccc(C#N)cc3)oc2c1 | 37.0%*
COc1cc(C(=O)N2N=C(c3ccccc3)CC2c2ccc(N(C)C)cc2)cc(OC)c1OC (configuration not stated) | 48.0%*
CN1C(=O)C(CC(=O)NCc2cnn3ccccc23)N(C)C1=O (configuration not stated) | i
CCOC(=O)N1CCC(NC(=O)C2CCC(=O)N(C3CCCCCC3)C2)CC1 (configuration not stated) | i
CC(C)C[C@@H](N)C(=O)N(C)Cc1cnn(-c2ccc(F)cc2)c1 | i
CC1=C(C(=O)OC2CCCC2)C(c2cccc(OCc3ccccc3)c2)NC(=O)N1 (configuration not stated) | i
CNC(=O)C(C)N(C)Cc1cccc(C(=O)OC)c1 (configuration not stated) | i
COc1cc(-c2ccc(C(C)NC(C)=O)cc2)cc(OC)c1OC (configuration not stated) | i
COc1cccc(CCC(=O)N(C)C2CCCN(C3Cc4ccccc4C3)C2)c1 (configuration not stated) | i
CC(=O)O/N=C\c1c(NCc2ccccc2)nc2c(C)cccn2c1=O | i
O=C(CN1C(=O)/C(=C/c2ccccc2F)Sc2ccccc21)NC1CCCCCC1 | i
Cc1cccc(OCCOCCOc2ccc(/C=C3\C(=O)NN(c4ccccc4)C3=O)cc2)c1 | 34.0%*
Cc1ccc(NC(=O)NC[C@H]2O[C@@H](CC(=O)NC3CC3)[C@H](O)[C@@H]2O)cc1 | i
COc1ccc(N2CCN(c3cc(N4CCN(C)CC4)ccc3[N+](=O)[O-])CC2)cc1 | 44.0%*
Cc1cc(NC(=O)CSC2=Nc3ccccc3C3=NC(c4ccccc4)C(=O)N23)n[nH]1 (configuration not stated) | i
